Results published in ChEMBL document CHEMBL4513216, “Probing the Open Global Health Chemical Diversity Library for Multistage-Active Starting Points for Next-Generation Antimalarials” (ACS Infect Dis, 2020).
Among all 69,000 compounds or so, about 8,600 (12%) showed an effect of 50% or more. The entries come from a sample that favours strong results as a whole.

test system: Plasmodium berghei; assay: Screen against P. berghei liver stage (PbLuc), transformed with Luciferase, at 10uM; type: functional, HepG2; conditions: tested at 10 uM

| Structure (SMILES) | INHIBITION [%] |
| --- | --- |
| CC(C)CN1CCC2(CCN(Cc3nccs3)CC2)C1=O | 29 |
| COCc1nc(N(C)C)ncc1C(=O)Nc1ccc(Cl)cc1 | -18.8 |
| CCn1c(CC2CCN(C(=O)C3CNCCO3)CC2)nn(C)c1=O (stereo not drawn) | 47.4 |
| Cc1noc(C)c1-c1nc(C2CCCN(C(=O)CCN)C2)ccc1CO (stereo not drawn) | -10.2 |
| Cc1cccc(NC(=O)[C@@H]2CCCN2Cc2cnc3ccccn23)n1 | 45.7 |
| CCCc1cc(CNC(=O)C2CCOc3ccccc3C2)on1 (stereo not drawn) | 26.8 |
| Cc1ccc(CN2CCCC23CCN(S(=O)(=O)c2ccccc2)C3)o1 (stereo not drawn) | 34.7 |
| CC(=O)c1ccc(S(=O)(=O)NCc2cccnc2N(C)C)cc1 | 66.7 |
| Nc1cc(CC2COc3ccccc3C2)ccn1 (stereo not drawn) | 57.9 |
| CN(C)CC1CN(Cc2ccsc2)Cc2nccn2C1 (stereo not drawn) | 31.8 |
| Cc1nc(CN2CCCCC2CCc2cccs2)co1 (stereo not drawn) | 24.9 |
| CC1c2ncc(COCC3CCOCC3)n2CCN1C(=O)c1ccco1 (stereo not drawn) | 47.2 |
| O=C(c1ccccc1)N1CCO[C@@H]2CN(Cc3ccc[nH]3)C[C@@H]2C1 | 35.8 |
| CC(C)c1noc(C(C)S(=O)(=O)CC(=O)N2CCCC2)n1 (stereo not drawn) | 37.9 |
| CC(C)N1CC(C(=O)NCc2cccnc2-n2cccn2)CC1=O (stereo not drawn) | 6.2475 |
| O=C(Cc1ccncc1)N1C[C@H]2CC[C@@H](C1)N(Cc1ccccc1)C2=O | 63.7 |
| COc1ccc(CN(C)[C@@H]2CN(C(=O)c3cnn(C)c3)C[C@H]2O)cc1 | 2.71 |
| Cc1n[nH]c2c1C(c1ccc(Br)cc1)SCC(=O)N2 (stereo not drawn) | 61.8 |
| CCN(CC)CCC(=O)N1CCc2c(nc(N(C)C)nc2N(C)C)C1 | 30.1 |
| O=C(COCc1ccccc1)N1CCCC1c1noc(C2CC2)n1 (stereo not drawn) | 7.27 |

| Structure (SMILES) | INHIBITION [%] |
| --- | --- |
| COCCNc1ccccc1CNC(=O)NCc1ccc(C)s1 | 64.1 |
| CNC(=O)N1C[C@@H]2C[C@H](C(=O)Nc3cccnc3)[C@H](C1)O2 | 54.4 |
| CCOC[C@@H]1CCC[C@@]12CN(Cc1nccs1)CCO2 | 35.8 |
| CCN1CC2(CCOCC2)c2cc(NS(=O)(=O)CC)ccc21 | 38.5 |
| O=C(Nc1ccc(OC(F)F)cc1)N1CCC(c2nnc[nH]2)CC1 | 63.3 |
| CNC(=O)[C@@H]1CCO[C@@H]2CCN(Cc3ccsc3)C[C@H]21 | 31.1 |
| CN(Cc1cnc(N)nc1)C(=O)C1CCN(C(=O)C2CCCC2)CC1 | 44.3 |
| Cc1cc(CN2CCC(CNC(=O)CN3CCCCCC3)C2)[nH]n1 (stereo not drawn) | 10.7 |
| Cc1nc(N)cc(N2CCCC(COc3cccc(F)c3)C2)n1 (stereo not drawn) | 73.8 |
| O=C([C@H]1CC[C@@H]2[C@@H](CCN2C2CCOCC2)O1)N1CCOCC1 | 25.6 |
| Cc1cnn(CCC(=O)N2C[C@@H]3CC[C@H]2CN(CC(=O)N(C)C)C3)c1 | 38.5 |
| Cc1cc(C)n(CC2CN(Cc3nc(C4CC4)no3)CCO2)n1 (stereo not drawn) | -27.8 |
| CCC[C@@H]1CN(Cc2ccc(N(C)C)nc2)C[C@H]1N(C)C | 36.5 |
| O=C(c1ccccc1F)N1CCC2(CC1)CC(Oc1ccccn1)CO2 (stereo not drawn) | 46.6 |
| Cc1nn(C)cc1CN1CCCCCC1c1ccc(Cl)cc1 (stereo not drawn) | 13.6 |
| CCC(=O)Nc1nnc(CCOc2ccc(OC)cc2)s1 | 40 |
| Cc1nnc(C[C@@H]2COC[C@H]3CN(C(=O)C4=CCCC4)C[C@@H]23)o1 | 36.4 |
| COc1ccsc1C(=O)NC1CCN(c2ccc(C#N)cc2)CC1 | 52.6 |
| Cc1ncsc1CN1C[C@H](C(=O)NC2CCCC2)[C@@H]2CCO[C@@H]2C1 | 52 |
| CC(C)CNC(=O)c1c(-n2cnnn2)sc2c1CCCC2 | 68.1 |

| Structure (SMILES) | INHIBITION [%] |
| --- | --- |
| O=C(Cc1ccc2c(c1)CCO2)N1CCN(c2ccncc2)CC1 | 15.3 |
| O=C(CNc1cc(-n2cnnn2)ccc1F)Nc1cc(F)ccc1F | 46.6 |
| Cc1ccsc1C(=O)N1CCC(Nc2cccnc2)CC1 | -36.6 |
| Cc1cc2n(n1)CC(CNCc1ccc(-n3ccnc3C)nc1)CN2 (stereo not drawn) | -13.575 |
| CN(C)C(=O)CO[C@H]1CN(Cc2cccc(F)c2)[C@@H]2CCCO[C@H]12 | 43.1 |
| Cc1nc(N2CCCC2)nc2c1CCN(Cc1ccsc1)CC2 | 4.1 |
| O=C(NCc1ccco1)[C@H]1COC[C@H]2CN(Cc3ccccn3)C[C@H]21 | 15.9 |
| CCN(CC(=O)Nc1cc(Cl)ccc1C)C(=O)c1ccncc1 | -10.8 |
| Cc1cc(C(=O)N(C)S(C)(=O)=O)ccc1F | 61 |
| COCCN1CCC2(CCN(CC3CC3)CC2)C1=O | 8.85 |
| Cc1cc(OCCC(=O)Nc2cccc(F)c2)nnc1C | -9.93 |
| COc1cc(F)ccc1C(C(=O)O)N(C)Cc1ccon1 (stereo not drawn) | -66.4 |
| c1csc(CN2CCO[C@H]3[C@H](OCC4CCCC4)CC[C@@H]32)n1 | 41.2 |
| Cc1ncsc1CN1C[C@H]2OCC[C@H]2[C@H](C(=O)NCC2CC2)C1 | 34.4 |
| CC(C)c1ccc(C(=O)O)cc1S(=O)(=O)Nc1ccc(=O)n(C)c1 | -3.87 |
| CCn1cc(-c2nccnc2C2CCCN(C(C)=O)C2)cn1 (stereo not drawn) | -14.2 |
| CC(NC(=O)N1CCC(n2cncn2)CC1)c1ccc(F)cc1 (stereo not drawn) | 17.4 |
| Cc1ccc(C)c(S(=O)(=O)NC(=O)c2cccc3c2OCCO3)c1 | 68.8 |
